# Structures can show the parent of a compound that is named as a salt.
# System: Saccharomyces cerevisiae BY4741 SeMeCo community
# Experiment: z-score of prototroph abundance vs DMSO median; higher = larger share of this subpopulation than in DMSO controls
# Details: 10 µM; 24 h; SM minimal medium; subpopulation (auxotrophy): Prototroph
# In short: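 Scoring was based on each subpopulation's abundance, expressed as a z-score against the vehicle-well median. A Saccharomyces cerevisiae BY4741 community with four plasmids, each restoring one auxotrophy and encoding a distinct fluorescent protein, was pre-grown overnight to OD600 1.0, diluted to 0.3, and added at 70 µl to 384-well plates acoustically predosed with library drugs (10 µM final). It then grew 24 h in minimal SM medium before paraformaldehyde fixation and automated confocal microscopy, with single-auxotroph fluorescent strains setting thresholds and autofluorescence correction.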
row,Structure (SMILES),z-score of prototroph abundance
1,CC[C@H]1OC(=O)[C@H](C)[C@@H](O[C@H]2C[C@@](C)(OC)[C@@H](O)[C@H](C)O2)[C@H](C)[C@@H](O[C@@H]2O[C@H](C)C[C@H](N(C)C)[C@H]2O)[C@](C)(O)C[C@@H](C)CN(C)[C@H](C)[C@@H](O)[C@]1(C)O [Azithromycin],-0.03
2,CN(C)C[C@@H]1CCn2cc(c3ccccc32)C2=C(C(=O)NC2=O)c2cn(c3ccccc23)CCO1,-0.66
3,COc1ccc(C(C)=O)c(O)c1 [Paeonol],-0.25
4,CO[C@H]1O[C@@H]2O[C@@]3(C)CC[C@H]4[C@H](C)CC[C@@H]([C@H]1C)[C@@]24OO3 [Artemether],1.17
5,COc1cccc2c1C(=O)c1c(O)c3c(c(O)c1C2=O)C[C@@](O)(C(C)=O)C[C@@H]3O[C@H]1C[C@H](N)[C@H](O)[C@H](C)O1 [Daunorubicin HCl],-0.6
6,Nc1ccc(S(=O)(=O)Nc2nccs2)cc1 [Sulfathiazole],0.17
7,NCc1ccccc1CC(=O)N[C@@H]1C(=O)N2C(C(=O)O)=C(CSc3nnnn3CC(=O)O)CS[C@H]12 [Ceforanide],-0.53
8,C[C@@H](O)[C@H]1C(=O)N2C(C(=O)O)=C(S[C@@H]3CN[C@H](C(=O)N(C)C)C3)[C@H](C)[C@H]12 [Meropenem],0.37
9,CN(C)CCCN1c2ccccc2CCc2ccc(Cl)cc21 [Clomipramine HCl],-0.93
10,O=C1CN(/N=C/c2ccc(-c3ccc([N+](=O)[O-])cc3)o2)C(=O)N1 [Dantrolene sodium],2.09

# From the supplement of paper PMC8975748
